Ba/F3 V617F tox = reduced viability of JAK2V617F-dependent Ba/F3 cells, primary screen, JAK2V617F inhibitor project, cell-based, Ba/F3 EpoR-JAK2V617F, luminescence; 1.1% of 220,000 active; AID 1446, 2008; inhibition, % at 5.6 µM; ATP luminescence;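 active = inhibition above the campaign mean plus 3 SD over all tested compounds, cut at about 24% in these data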;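 also: cytokine-independent growth of Ba/F3 cells driven by EpoR plus mutant JAK2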
BaF3 tox = parental Ba/F3 cell viability inhibition, counter-screen for JAK2V617F inhibitor project, murine pro-B, CellTiter-Glo luminescence; CellTiter-Glo ATP luminescence; inhibition, % at 5.6 µM; 1.1% of 220,000 active; AID 1486, 2009;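 active = inhibition above a per-campaign cutoff, the mean inhibition of all tested compounds plus 3 SD, cut at about 27% in these data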
aSyn UTR inh = MLPCN primary screen, SNCA 5' untranslated region. alpha-synuclein 5'UTR reporter, inhibitor activity. inhibition, % (tested at 7.5 µM). 0.82% of 300,000 active. AID 1813, 2009; in the data active = inhibition above about 60%;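 also: H4 neuroglioblastoma cells stably carrying SNCA 5'UTR luciferase fusion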
KLF5 inh = KLF5 expression inhibitors, primary screen, DLD-1 cells, luminescence; inhibition, % at 5 µM; 0.23% of 290,000 active; DLD-1 KLF5 promoter-luciferase reporter; AID 1700, 2009;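 active = inhibition above a per-plate limit of that plate's mean compound inhibition plus 3 SD, cut at about 60% in these data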;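 also: higher means less KLF5 promoter-driven luciferase light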
IEC-6 tox = cytotoxicity in IEC-6 intestinal epithelial cells, primary screen, cytotoxicity control for KLF5 inhibitor project, cell-based, luminescence | IEC-6 cytotoxicity, luminescence viability | inhibition, % at 5 µM | 0.78% of 290,000 active | AID 1825, 2009
APP 5UTR inh = inhibitors of APP translation via 5'UTR reporter, primary screen, APP 5'UTR luciferase, SH-SY5Y cells. inhibition, % at 2 µM. AID 1285, 2008. 0.82% of 190,000 active. SH-SY5Y APP 5'UTR-luciferase reporter, luminescence;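 active = inhibition above a set limit, derived from the sample mean plus 3 SD, cut at about 45% in these data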
IEC-6 tox confirm = cytotoxic compounds in IEC-6 epithelial cells, confirmation, cytotoxicity control, cell-based, luminescence; shares compounds with IEC-6 tox; IEC-6 rat intestinal epithelial viability; inhibition, % at 5 µM; 63% of 1,900 active
Hits are given with their value. In the library only some 2.1% were active in any assay of this set; here they are far more common. Rule as the data show it, unless noted: active = inhibition above about 22%; inactive = the rest.

How did CC(C)(C)c1ccc(C(=O)Nc2ccc(C(=O)NCc3cccnc3)cc2)cc1 do in these assays?
aSyn UTR inh: inactive; KLF5 inh: inactive; IEC-6 tox: 98; IEC-6 tox confirm: 91

How did CCc1ccc2[nH]c(C(=O)N(C)c3ccc(F)cc3F)cc2c1 do in these assays?
aSyn UTR inh: inactive; KLF5 inh: inactive; IEC-6 tox: inactive

How did CC1C(=O)N2CCCc3cc(S(=O)(=O)N4CCC(C(N)=O)CC4)cc1c32 (configuration not stated) do in these assays?
aSyn UTR inh: inactive; KLF5 inh: inactive; IEC-6 tox: inactive

Results for CCN(CC)CCOc1ccc2c(c1)C(=NO)c1cc(OCCN(CC)CC)ccc1-2 ?
Ba/F3 V617F tox: inactive; BaF3 tox: inactive; aSyn UTR inh: inactive; KLF5 inh: inactive; IEC-6 tox: 37; APP 5UTR inh: inactive; IEC-6 tox confirm: inactive

How did CCOC(=O)/C=C(\C)Sc1cc(=O)oc2ccccc12 do in these assays?
Ba/F3 V617F tox: inactive; BaF3 tox: inactive; aSyn UTR inh: inactive; KLF5 inh: inactive; IEC-6 tox: inactive; APP 5UTR inh: inactive

How did O=C(NCC1CCCO1)c1cccc(Oc2ccc([N+](=O)[O-])cc2)c1 (configuration not stated) do in these assays?
aSyn UTR inh: inactive; KLF5 inh: inactive; IEC-6 tox: inactive

What do the screens show for `CCN(CC)c1ccc(NC(=O)CCCCCN2C(=O)c3ccccc3C2=O)cc1`?
Ba/F3 V617F tox: inactive; BaF3 tox: inactive; aSyn UTR inh: inactive; KLF5 inh: inactive; IEC-6 tox: inactive; APP 5UTR inh: inactive

How did CCN1CCN(c2nc(Nc3cccc(OC)c3)nc(N)c2[N+](=O)[O-])CC1 do in these assays?
aSyn UTR inh: inactive; KLF5 inh: inactive; IEC-6 tox: 24; IEC-6 tox confirm: inactive

What do the screens show for `c1ccc2nc3c(nc2c1)c1ccccc1n3CCN1CCOCC1`?
Ba/F3 V617F tox: 84; BaF3 tox: 77; aSyn UTR inh: inactive; KLF5 inh: inactive; IEC-6 tox: 23; APP 5UTR inh: inactive; IEC-6 tox confirm: inactive

How did O=C(Nc1ccc(Br)cn1)c1ccc(Br)s1 do in these assays?
aSyn UTR inh: inactive; KLF5 inh: inactive; IEC-6 tox: 28; IEC-6 tox confirm: inactive

How did O=S(=O)(Nc1cccc2ncccc12)c1cccs1 do in these assays?
Ba/F3 V617F tox: inactive; BaF3 tox: inactive; aSyn UTR inh: inactive; KLF5 inh: inactive; IEC-6 tox: 100; APP 5UTR inh: inactive; IEC-6 tox confirm: 102

How did CCc1[nH]nc(C(=O)N2CCCC(N3CCN(c4ccccc4C)CC3)C2)c1C (configuration not stated) do in these assays?
aSyn UTR inh: inactive; KLF5 inh: inactive; IEC-6 tox: inactive

Results for CCC1=Nc2cc(C(=O)NCCCOC)ccc2Sc2ccccc21 ?
Ba/F3 V617F tox: 77; BaF3 tox: 79; aSyn UTR inh: 74; KLF5 inh: inactive; IEC-6 tox: 88; APP 5UTR inh: 95; IEC-6 tox confirm: 60

How did O=C(Nc1cccc(NC(=O)c2ccccc2Cl)c1)c1ccc([N+](=O)[O-])o1 do in these assays?
aSyn UTR inh: 85.8; KLF5 inh: inactive; IEC-6 tox: 101.0; IEC-6 tox confirm: 48.9

Results for O=C(O)CCc1ccccc1OC(=O)c1ccccc1 ?
Ba/F3 V617F tox: inactive; BaF3 tox: inactive; aSyn UTR inh: inactive; KLF5 inh: inactive; IEC-6 tox: inactive

Results for CC(=O)O[C@H]1C(=O)[C@@]2(C)C([C@H](OC(=O)c3ccccc3)[C@]3(O)C[C@H](OC(=O)[C@H](O)[C@@H](NC(=O)c4ccccc4)c4ccccc4)C(C)=C1C3(C)C)[C@]1(OC(C)=O)CO[C@@H]1C[C@H]2O (some centres not stated) ?
aSyn UTR inh: 101.7; KLF5 inh: inactive; IEC-6 tox: 84.5; IEC-6 tox confirm: 77.2

How did Oc1ccc(Oc2ccc(Oc3ccc(O)cc3)cc2)cc1 do in these assays?
aSyn UTR inh: inactive; KLF5 inh: inactive; IEC-6 tox: 42; IEC-6 tox confirm: inactive

Results for Cc1ccc(-n2ncc(Br)c(Br)c2=O)cc1 ?
Ba/F3 V617F tox: 101; BaF3 tox: 106; aSyn UTR inh: inactive; KLF5 inh: inactive; IEC-6 tox: 102; APP 5UTR inh: 94; IEC-6 tox confirm: 30

Results for CC(=O)c1c(C)cc(C)c(CSc2nc(C)cc(=O)[nH]2)c1C ?
Ba/F3 V617F tox: inactive; BaF3 tox: inactive; aSyn UTR inh: inactive; KLF5 inh: inactive; IEC-6 tox: 30; APP 5UTR inh: inactive; IEC-6 tox confirm: inactive

What do the screens show for `CN(C)S(=O)(=O)N1CCC(Oc2cccc(C(=O)NC3CCOC3)c2)CC1` (configuration not stated)?
aSyn UTR inh: inactive; KLF5 inh: inactive; IEC-6 tox: inactive

What do the screens show for `Cc1ccccc1S(=O)(=O)Cc1ccc(C(=O)N2CC(C)CC(C)C2)o1` (configuration not stated)?
Ba/F3 V617F tox: inactive; BaF3 tox: inactive; aSyn UTR inh: inactive; KLF5 inh: inactive; IEC-6 tox: inactive; APP 5UTR inh: inactive

Results for Cc1cc(C)c(C)c(S(=O)(=O)N2CCC(C(=O)N3CC(C)CC(C)C3)CC2)c1C (configuration not stated) ?
aSyn UTR inh: inactive

What do the screens show for `CN(C)c1ccccc1C(=O)c1ccccc1N(C)C`?
Ba/F3 V617F tox: 77; BaF3 tox: 75; aSyn UTR inh: inactive; KLF5 inh: inactive; IEC-6 tox: 74; APP 5UTR inh: 91; IEC-6 tox confirm: 22

Results for Cc1cccc(-c2cc3nc(-c4ccccc4)cc(=O)n3[nH]2)c1 ?
aSyn UTR inh: inactive; KLF5 inh: inactive; IEC-6 tox: inactive

How did CCOc1ccccc1CNS(=O)(=O)c1ccc(-c2cnc(C3CC3)o2)cc1 do in these assays?
aSyn UTR inh: 74; KLF5 inh: inactive; IEC-6 tox: 75; IEC-6 tox confirm: 55

How did Cn1c(=O)c(Cc2ccccc2)c(O)c2ccccc21 do in these assays?
Ba/F3 V617F tox: inactive; BaF3 tox: inactive; aSyn UTR inh: inactive; KLF5 inh: inactive; IEC-6 tox: inactive; APP 5UTR inh: inactive

Results for Cc1cc(C)n(Cc2cccc(C(=O)N/N=C/c3cccnc3)c2)n1 ?
aSyn UTR inh: inactive; KLF5 inh: inactive; IEC-6 tox: inactive

What do the screens show for `Cc1ccc(C)c(C2NC(=O)c3ccccc3N2)c1` (configuration not stated)?
Ba/F3 V617F tox: 42; BaF3 tox: 39; aSyn UTR inh: inactive; KLF5 inh: inactive; IEC-6 tox: 63; IEC-6 tox confirm: 51

What do the screens show for `CC(=O)Nc1ccc(C2=NN(Cc3nnc(-c4ccccc4)o3)C(=O)SC2)cc1`?
Ba/F3 V617F tox: inactive; BaF3 tox: inactive; aSyn UTR inh: inactive; KLF5 inh: inactive; IEC-6 tox: inactive; APP 5UTR inh: inactive

What do the screens show for `O=C(Nc1ccc(N2CCOCC2)cc1)Nc1ccc2nc(-c3ccco3)c(-c3ccco3)nc2c1`?
Ba/F3 V617F tox: inactive; BaF3 tox: inactive; aSyn UTR inh: 112; KLF5 inh: inactive; IEC-6 tox: 23; APP 5UTR inh: inactive; IEC-6 tox confirm: 37

Results for COc1ccc(-c2nc(C)ncc2-c2csc(C)n2)c(O)c1 ?
Ba/F3 V617F tox: inactive; BaF3 tox: inactive; aSyn UTR inh: inactive; KLF5 inh: inactive; IEC-6 tox: inactive; APP 5UTR inh: inactive

What do the screens show for `Cc1cc(-c2ccccc2)nc(N2CCN(c3ccccn3)CC2)n1`?
Ba/F3 V617F tox: inactive; BaF3 tox: inactive; aSyn UTR inh: inactive; KLF5 inh: inactive; IEC-6 tox: 26; APP 5UTR inh: inactive; IEC-6 tox confirm: 41
